# Assay results reported in the supplement of paper PMC11732987, “Enantioselective OTUD7B fragment discovery through chemoproteomics screening and high-throughput optimisation” (Communications Chemistry, 2025).
# A number with no mark means an inactive call.
# Assays:
# Assay in all cases: log2 ratio of Biotin-Ahx-Ub-VS probe labelling (fragment/DMSO); higher = less target engagement (more negative = stronger competition), active = hit call of the paper (q ≤ 0.05, log2 ratio ≤ -1)
# Conditions in all cases: compound concentration: 200 uM; treatment time: 3 h
# OTUD6B = molecular target: T1, OTUD6B (UniProt Q8N6M0)
# T1 sequence (whole entry): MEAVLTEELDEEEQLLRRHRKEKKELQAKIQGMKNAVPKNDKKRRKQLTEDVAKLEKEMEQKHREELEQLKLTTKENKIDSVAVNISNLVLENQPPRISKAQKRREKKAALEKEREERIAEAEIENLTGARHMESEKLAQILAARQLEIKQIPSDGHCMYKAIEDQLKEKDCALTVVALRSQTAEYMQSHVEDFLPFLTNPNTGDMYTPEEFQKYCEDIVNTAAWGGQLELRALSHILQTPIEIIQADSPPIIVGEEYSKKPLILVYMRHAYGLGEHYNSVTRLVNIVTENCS
# Method in brief: (§1)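 Fragment (200 µM) or vehicle was incubated for 3 h with triplicate HEK293T lysate samples of 495 µg, which were then treated with Biotin-Ahx-Ub-VS at 0.5 µM final for 1 h. Labelled DUBs were enriched on NeutrAvidin, digested with LysC and trypsin, and analysed by diaPASEF LC-MS/MS. Values are average log2 fragment/vehicle ratios from an unpaired t-test on global-median-normalised Spectronaut label-free quantities, using proteins with ≥2 unique peptides.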
# OTUD7B = molecular target: T2, OTUD7B (UniProt Q6GQQ9)
# T2 sequence (whole entry): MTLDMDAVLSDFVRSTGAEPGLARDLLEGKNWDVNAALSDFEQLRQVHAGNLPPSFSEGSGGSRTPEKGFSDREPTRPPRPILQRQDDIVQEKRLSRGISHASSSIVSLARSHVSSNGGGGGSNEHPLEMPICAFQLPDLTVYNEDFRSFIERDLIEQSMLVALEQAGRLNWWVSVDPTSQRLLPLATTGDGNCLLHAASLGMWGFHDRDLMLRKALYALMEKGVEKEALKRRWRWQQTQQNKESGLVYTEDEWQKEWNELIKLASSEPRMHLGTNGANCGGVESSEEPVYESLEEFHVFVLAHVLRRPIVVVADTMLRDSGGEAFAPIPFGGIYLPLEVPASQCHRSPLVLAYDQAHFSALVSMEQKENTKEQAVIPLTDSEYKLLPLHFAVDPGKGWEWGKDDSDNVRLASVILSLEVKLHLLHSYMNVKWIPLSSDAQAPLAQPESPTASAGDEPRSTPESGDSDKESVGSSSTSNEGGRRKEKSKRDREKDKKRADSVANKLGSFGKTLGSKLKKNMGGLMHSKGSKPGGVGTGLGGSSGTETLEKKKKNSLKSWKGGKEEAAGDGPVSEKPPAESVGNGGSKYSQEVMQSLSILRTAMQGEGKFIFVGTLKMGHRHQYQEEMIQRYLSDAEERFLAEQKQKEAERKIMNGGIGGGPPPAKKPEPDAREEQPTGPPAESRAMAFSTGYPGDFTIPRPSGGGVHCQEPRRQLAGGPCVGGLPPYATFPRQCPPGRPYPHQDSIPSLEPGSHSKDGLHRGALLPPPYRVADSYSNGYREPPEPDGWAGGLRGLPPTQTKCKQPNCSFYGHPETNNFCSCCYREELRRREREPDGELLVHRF
# Method in brief: as §1
# PRPF8 = PRPF8 (UniProt Q6P2Q9)
# Method in brief: as §1
# PSMD7 = molecular target: T3, PSMD7 (UniProt P51665)
# T3 sequence (whole entry): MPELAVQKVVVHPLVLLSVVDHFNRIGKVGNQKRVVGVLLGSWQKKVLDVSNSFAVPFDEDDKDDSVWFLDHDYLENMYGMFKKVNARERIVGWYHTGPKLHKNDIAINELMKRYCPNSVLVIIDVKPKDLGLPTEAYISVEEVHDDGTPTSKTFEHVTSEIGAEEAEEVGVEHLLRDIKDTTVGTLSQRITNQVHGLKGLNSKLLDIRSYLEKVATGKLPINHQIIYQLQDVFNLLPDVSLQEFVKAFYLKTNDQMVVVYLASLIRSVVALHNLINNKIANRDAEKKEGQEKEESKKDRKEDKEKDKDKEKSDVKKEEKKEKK
# Method in brief: as §1
# UCHL1 = UCHL1 (UniProt P09936)
# Method in brief: as §1
# UCHL3 = molecular target: T4, UCHL3 (UniProt P15374)
# T4 sequence (whole entry): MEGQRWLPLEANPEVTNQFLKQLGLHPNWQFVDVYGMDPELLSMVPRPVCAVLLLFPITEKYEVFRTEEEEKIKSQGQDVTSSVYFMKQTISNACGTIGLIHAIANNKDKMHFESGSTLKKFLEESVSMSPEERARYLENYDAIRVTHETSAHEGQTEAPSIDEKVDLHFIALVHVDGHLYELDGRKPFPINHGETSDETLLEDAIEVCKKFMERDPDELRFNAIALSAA
# Method in brief: as §1
# UCHL5 = molecular target: T5, UCHL5 (UniProt Q9Y5K5)
# T5 sequence (whole entry): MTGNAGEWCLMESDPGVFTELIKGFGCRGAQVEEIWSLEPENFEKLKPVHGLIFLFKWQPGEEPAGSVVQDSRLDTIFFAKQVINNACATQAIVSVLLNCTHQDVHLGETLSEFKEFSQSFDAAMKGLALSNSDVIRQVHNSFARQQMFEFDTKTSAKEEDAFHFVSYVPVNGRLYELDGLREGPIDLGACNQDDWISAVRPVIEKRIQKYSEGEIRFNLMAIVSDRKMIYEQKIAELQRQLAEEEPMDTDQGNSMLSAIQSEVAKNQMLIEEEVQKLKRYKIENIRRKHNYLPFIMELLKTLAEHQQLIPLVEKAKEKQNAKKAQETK
# Method in brief: as §1
# USP10 = USP10 (UniProt Q14694)
# Method in brief: as §1
# USP15 = molecular target: T6, USP15 (UniProt Q9Y4E8)
# T6 sequence (whole entry): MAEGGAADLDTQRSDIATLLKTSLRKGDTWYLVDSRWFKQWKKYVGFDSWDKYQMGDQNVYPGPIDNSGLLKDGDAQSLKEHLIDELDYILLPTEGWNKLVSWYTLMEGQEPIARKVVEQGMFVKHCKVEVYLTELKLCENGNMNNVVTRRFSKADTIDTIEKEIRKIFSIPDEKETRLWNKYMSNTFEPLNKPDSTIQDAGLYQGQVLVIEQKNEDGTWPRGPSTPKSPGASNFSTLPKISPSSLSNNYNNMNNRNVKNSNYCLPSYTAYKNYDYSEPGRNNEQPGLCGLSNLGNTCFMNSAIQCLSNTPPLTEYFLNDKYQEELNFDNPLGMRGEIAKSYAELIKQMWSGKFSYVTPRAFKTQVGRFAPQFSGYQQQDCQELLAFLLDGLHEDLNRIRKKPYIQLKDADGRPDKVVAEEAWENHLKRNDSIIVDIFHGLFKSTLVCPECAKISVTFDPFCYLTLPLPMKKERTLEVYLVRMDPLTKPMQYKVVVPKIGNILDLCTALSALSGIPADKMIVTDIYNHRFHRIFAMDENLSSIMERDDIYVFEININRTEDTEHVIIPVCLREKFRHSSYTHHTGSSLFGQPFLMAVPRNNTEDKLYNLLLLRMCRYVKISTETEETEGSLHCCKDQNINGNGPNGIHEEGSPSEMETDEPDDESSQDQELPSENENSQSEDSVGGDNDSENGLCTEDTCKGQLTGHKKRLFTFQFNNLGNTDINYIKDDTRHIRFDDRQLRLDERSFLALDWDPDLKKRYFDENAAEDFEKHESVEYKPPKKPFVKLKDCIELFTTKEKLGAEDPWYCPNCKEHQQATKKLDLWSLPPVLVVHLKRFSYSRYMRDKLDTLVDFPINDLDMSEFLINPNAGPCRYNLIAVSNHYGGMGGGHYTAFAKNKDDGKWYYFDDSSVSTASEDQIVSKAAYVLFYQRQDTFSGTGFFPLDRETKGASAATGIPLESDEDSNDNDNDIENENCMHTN
# Method in brief: as §1
# USP16 = USP16 (UniProt Q9Y5T5)
# Method in brief: as §1
# Chain of UCHL1 (P09936 whole entry, looked up): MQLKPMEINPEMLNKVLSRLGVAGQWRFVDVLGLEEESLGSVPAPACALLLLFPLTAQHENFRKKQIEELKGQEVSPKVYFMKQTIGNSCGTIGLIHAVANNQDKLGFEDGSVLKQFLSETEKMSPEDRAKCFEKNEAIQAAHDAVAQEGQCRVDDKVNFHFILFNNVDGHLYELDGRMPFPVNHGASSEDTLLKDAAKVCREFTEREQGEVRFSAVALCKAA
# Chain of USP16 (Q9Y5T5 whole entry, looked up): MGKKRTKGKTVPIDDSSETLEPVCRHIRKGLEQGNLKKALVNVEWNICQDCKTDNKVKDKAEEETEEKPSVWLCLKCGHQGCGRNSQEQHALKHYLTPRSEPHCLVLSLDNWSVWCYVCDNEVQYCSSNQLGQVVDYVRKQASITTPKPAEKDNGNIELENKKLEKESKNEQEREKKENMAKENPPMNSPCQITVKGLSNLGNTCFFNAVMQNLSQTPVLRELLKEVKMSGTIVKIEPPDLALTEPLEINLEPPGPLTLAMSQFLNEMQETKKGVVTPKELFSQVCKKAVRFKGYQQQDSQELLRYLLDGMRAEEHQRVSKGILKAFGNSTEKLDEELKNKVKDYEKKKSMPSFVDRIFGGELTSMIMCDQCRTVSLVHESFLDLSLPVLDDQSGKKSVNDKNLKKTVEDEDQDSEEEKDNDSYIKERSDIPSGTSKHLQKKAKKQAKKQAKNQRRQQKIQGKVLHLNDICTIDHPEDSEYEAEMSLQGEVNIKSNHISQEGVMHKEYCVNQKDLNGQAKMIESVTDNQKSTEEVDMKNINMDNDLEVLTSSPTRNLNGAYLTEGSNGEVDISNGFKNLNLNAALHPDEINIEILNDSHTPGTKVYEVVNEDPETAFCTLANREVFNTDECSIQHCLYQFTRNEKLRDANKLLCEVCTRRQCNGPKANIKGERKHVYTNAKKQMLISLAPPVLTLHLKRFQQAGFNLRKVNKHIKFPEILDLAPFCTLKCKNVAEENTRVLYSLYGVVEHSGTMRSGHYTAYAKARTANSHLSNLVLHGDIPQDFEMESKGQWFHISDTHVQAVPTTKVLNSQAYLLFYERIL
# Chain of USP10 (Q14694 whole entry): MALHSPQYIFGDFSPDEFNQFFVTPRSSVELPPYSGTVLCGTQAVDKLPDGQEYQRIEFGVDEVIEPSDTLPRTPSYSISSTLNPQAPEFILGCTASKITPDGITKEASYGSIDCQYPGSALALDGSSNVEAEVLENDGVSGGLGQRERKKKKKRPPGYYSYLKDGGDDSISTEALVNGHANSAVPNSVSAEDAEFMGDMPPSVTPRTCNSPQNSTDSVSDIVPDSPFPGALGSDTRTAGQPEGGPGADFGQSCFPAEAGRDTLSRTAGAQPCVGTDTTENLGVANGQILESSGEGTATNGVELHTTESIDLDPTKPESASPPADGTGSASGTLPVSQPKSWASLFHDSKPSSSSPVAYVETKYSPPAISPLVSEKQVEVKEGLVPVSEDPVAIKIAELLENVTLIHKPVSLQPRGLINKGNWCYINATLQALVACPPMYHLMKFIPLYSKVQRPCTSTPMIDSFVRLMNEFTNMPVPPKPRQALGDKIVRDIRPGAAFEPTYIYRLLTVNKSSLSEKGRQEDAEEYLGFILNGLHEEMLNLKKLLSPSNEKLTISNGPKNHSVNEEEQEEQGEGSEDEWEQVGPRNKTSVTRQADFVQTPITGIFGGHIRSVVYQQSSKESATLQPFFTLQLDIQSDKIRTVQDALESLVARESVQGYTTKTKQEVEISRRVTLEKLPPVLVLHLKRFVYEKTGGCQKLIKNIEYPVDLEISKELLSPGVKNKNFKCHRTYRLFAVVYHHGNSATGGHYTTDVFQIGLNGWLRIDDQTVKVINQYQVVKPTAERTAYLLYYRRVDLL
smiles,measurement,setting,value
O=C(CCl)NCc1ccc(N2CCOCC2)nc1,log2 ratio of Biotin-Ahx-Ub-VS probe labelling,OTUD6B,-0.139
same,log2 ratio of Biotin-Ahx-Ub-VS probe labelling,OTUD7B,-0.502
same,log2 ratio of Biotin-Ahx-Ub-VS probe labelling,PRPF8,-0.0538
same,log2 ratio of Biotin-Ahx-Ub-VS probe labelling,PSMD7,-0.249
same,log2 ratio of Biotin-Ahx-Ub-VS probe labelling,UCHL1,-1.45 (active)
same,log2 ratio of Biotin-Ahx-Ub-VS probe labelling,UCHL3,0.0731
same,log2 ratio of Biotin-Ahx-Ub-VS probe labelling,UCHL5,-0.235
same,log2 ratio of Biotin-Ahx-Ub-VS probe labelling,USP10,-0.0833
same,log2 ratio of Biotin-Ahx-Ub-VS probe labelling,USP15,-0.285
same,log2 ratio of Biotin-Ahx-Ub-VS probe labelling,USP16,-0.342
